For 13 compounds, Potency results are on record in PubChem BioAssay (NCATS).

Structures are written as SMILES. Several values for one entry are separate records, joined by “and”; a condition that tells them apart may be missing. Equal values may be shown once. Results filed as inconclusive are left out. Activity calls are given as the source filed them. Calls follow the shape of the dose curve; as a rule, active = well fitted curve in the direction sought with a large enough effect; inconclusive = small, poorly fitted or top-dose-only effect, or another doubt; inactive = no such curve, though single readings can be large; an effect the other way counts as inactive or inconclusive.

Assay [1] in a line: qHTS of pediatric cancer cell lines to identify multiple opportunities for drug repurposing: Primary screen for DAOY cells (AID 1347090). Also: nearly all actives have a fitted effect of over 55% in size. Also: potency is read from the fitted curve at half-maximal effect. In outline: (§1)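 Viability measured as metabolically active cells via CellTiter-Glo luminescence following 48 hours of compound exposure, 11-point dilutions in confirmatory testing. 500-1,000 cells/well plated 5 hours before dosing; controls were DMSO and 2.3 µM bortezomib.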
A general note: qHTS replaces the single test concentration by a dilution series.

Assay [2] can be described thus: qHTS of pediatric cancer cell lines to identify multiple opportunities for drug repurposing: Primary screen for SJ-GBM2 cells (AID 1347091). Also: potency is read from the fitted curve at half-maximal effect. In short, it runs like this: as §1
A short description of assay [3]: qHTS of pediatric cancer cell lines to identify multiple opportunities for drug repurposing: Primary screen for A673 cells (AID 1347092). Also: nearly all actives have a fitted effect of over 45% in size. Also: potency is read from the fitted curve at half-maximal effect. In short, it runs like this: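 A673 cells (500-1,000 cells/well in growth media) were pre-incubated 5 h at 37 degrees C, then exposed to compounds for 48 h. Viability was read as CellTiter-Glo luminescence; concentration-response curves came directly from the primary screen.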

Assay [4] is described as follows: qHTS of pediatric cancer cell lines to identify multiple opportunities for drug repurposing: Primary screen for SK-N-MC cells (AID 1347093). Also: potency is read from the fitted curve at half-maximal effect. In outline: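 Metabolically active cells were quantified by ATP-dependent luminescence (CellTiter-Glo, 15 min at room temperature) following 48 h treatment. Cells had been plated at 500-1,000 per well and settled for 5 h beforehand.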

Assay [5] is described as follows: qHTS of pediatric cancer cell lines to identify multiple opportunities for drug repurposing: Primary screen for BT-37 cells (AID 1347094). Also: potency is read from the fitted curve at half-maximal effect. In short, it runs like this: (§2)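 Primary screen of approved and investigational compounds on cells in growth media at 37 degrees C, 5% CO2. MIPE set at 11-point and NPC set at 8-point dilutions; viability scored by ATP-based luminescence at 48 hours.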

Assay [6] in a line: qHTS of pediatric cancer cell lines to identify multiple opportunities for drug repurposing: Primary screen for NB-EBc1 cells (AID 1347095). Also: potency is read from the fitted curve at half-maximal effect. In short, it runs like this: as §2
Assay [7] in a line: qHTS of pediatric cancer cell lines to identify multiple opportunities for drug repurposing: Primary screen for U-2 OS cells (AID 1347096). Also: nearly all actives have a fitted effect of over 50% in size. In short, it runs like this: (§3)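 Viability after 48 h compound treatment at 37C, 500-1,000 cells/well, read as ATP luminescence with CellTiter-Glo. Primary screens used 11-point (MIPE, 0.78 nM-46 µM) or 8-point (NPC, 0.59 nM-46 µM) final concentrations; follow-up screens used 11-point dilutions.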

The nature of assay [8]: qHTS of pediatric cancer cell lines to identify multiple opportunities for drug repurposing: Primary screen for Saos-2 cells (AID 1347097). Also: nearly all actives have a fitted effect of over 40% in size. Also: potency is read from the fitted curve at half-maximal effect. In outline:
as §2

Assay [9] in a line: qHTS of pediatric cancer cell lines to identify multiple opportunities for drug repurposing: Primary screen for SK-N-SH cells (AID 1347098). Also: nearly all actives have a fitted effect of over 65% in size. Also: potency is read from the fitted curve at half-maximal effect. In outline: (§4)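 Cells (500-1,000/well) rested 5 h, then received compounds for 48 h; metabolically active cells were measured by CellTiter-Glo luminescence. Final concentrations spanned up to 46 µM (MIPE, 11-point) or 0.59 nM-46 µM (NPC, 8-point) in primary screens, 11-point in follow-ups.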

Assay [10] in a line: qHTS of pediatric cancer cell lines to identify multiple opportunities for drug repurposing: Primary screen for NB1643 cells (AID 1347099). Also: nearly all actives have a fitted effect of over 50% in size. Also: potency is read from the fitted curve at half-maximal effect. In outline: as §2
The nature of assay [11]: qHTS of pediatric cancer cell lines to identify multiple opportunities for drug repurposing: Primary screen for LAN-5 cells (AID 1347100). Also: potency is read from the fitted curve at half-maximal effect. In outline: as §3
Assay [12] can be described thus: qHTS of pediatric cancer cell lines to identify multiple opportunities for drug repurposing: Primary screen for BT-12 cells (AID 1347101). Also: nearly all actives have a fitted effect of over 25% in size. Also: potency is read from the fitted curve at half-maximal effect. In outline: as §4
Assay [13] is described as follows: qHTS of pediatric cancer cell lines to identify multiple opportunities for drug repurposing: Primary screen for Rh18 cells (AID 1347102). Also: nearly all actives have a fitted effect of over 65% in size. Also: potency is read from the fitted curve at half-maximal effect. In outline: as §3
The nature of assay [14]: qHTS of pediatric cancer cell lines to identify multiple opportunities for drug repurposing: Primary screen for OHS-50 cells (AID 1347103). Also: nearly all actives have a fitted effect of over 40% in size. Also: potency is read from the fitted curve at half-maximal effect. In short, it runs like this: as §4
Assay [15] in a line: qHTS of pediatric cancer cell lines to identify multiple opportunities for drug repurposing: Primary screen for RD cells (AID 1347104). Also: nearly all actives have a fitted effect of over 55% in size. Also: potency is read from the fitted curve at half-maximal effect. In short, it runs like this:
as §2

Assay [16] is described as follows: qHTS of pediatric cancer cell lines to identify multiple opportunities for drug repurposing: Primary screen for MG 63 (6-TG R) cells (AID 1347105). Also: nearly all actives have a fitted effect of over 50% in size. Also: potency is read from the fitted curve at half-maximal effect. In short, it runs like this: as §2
The nature of assay [17]: qHTS of pediatric cancer cell lines to identify multiple opportunities for drug repurposing: Primary screen for Rh30 cells (AID 1347107). Also: nearly all actives have a fitted effect of over 75% in size. Also: potency is read from the fitted curve at half-maximal effect. In outline:
as §3

A short description of assay [18]: qHTS of pediatric cancer cell lines to identify multiple opportunities for drug repurposing: Primary screen for Rh41 cells (AID 1347108). Also: nearly all actives have a fitted effect of over 70% in size. Also: potency is read from the fitted curve at half-maximal effect. In short, it runs like this: as §2
A short description of assay [19]: qHTS of pediatric cancer cell lines to identify multiple opportunities for drug repurposing: Primary screen for control Hh wild type fibroblast cells (AID 1347106).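 Also: series mostly up to about 46 µM; a drop in luminescence marks cytotoxicity and a rise apparent proliferation; nearly all actives have a fitted effect of over 55% in size.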 In outline:
as §3

Assay [20] is described as follows: qHTS of pediatric cancer cell lines to identify multiple opportunities for drug repurposing: Confirmatory screen for NB1643 cells (AID 1347109). Also: nearly all actives have a fitted effect of over 45% in size. In outline:
as §3

Take `CCc1ccc(CCOc2ccc(CC3SC(=O)NC3=O)cc2)nc1` (stereo unspecified): the Potency entry in assay [1], in assay [2], in [3], in [4], in [5] and in assay [6] was “inactive” each time. Also, the Potency result in assay [7], in assay [8], in assay [9], in assay [10], in assay [11] and in [12] was “inactive” throughout. Also, the Potency result in assay [13], in assay [14], in assay [15], in assay [16], in [17] and in [18] was “inactive” each time.

Regarding `N[C@@H]1CONC1=O`, the Potency entry in assay [1], in assay [2], in assay [3], in assay [5], in [6] and in [7] was “inactive” each time. Moreover, the Potency result in [8], in [9], in assay [10], in assay [11], in [12] and in assay [13] was “inactive” in each case. The Potency entry in assay [14], in assay [15], in assay [16], in assay [19], in assay [17] and in [18] was “inactive” each time.

As for `c1ccc([C@H]2CN3CCSC3=N2)cc1`, the Potency result in [1], in [2], in [3], in assay [5], in assay [6] and in [7] was “inactive” each time. For the same compound, the Potency entry in assay [8], in assay [9], in assay [10], in assay [11], in assay [12] and in assay [13] was “inactive” throughout. The Potency entry in assay [14], in assay [15], in assay [16], in [19], in [17] and in assay [18] was “inactive” in each case.

In the case of `O=c1n(CCCN2CCN(c3cccc(Cl)c3)CC2)nc2ccccn12`, the Potency result in assay [1], in assay [2], in [3], in assay [4], in assay [5] and in [6] was “inactive” in each case. Besides, the Potency entry in [7], in assay [8], in assay [9], in assay [10], in [11] and in assay [12] was “inactive” in each case. Further, the Potency result in assay [13], in assay [14], in assay [15], in assay [16], in assay [19] and in assay [17] was “inactive” throughout. In addition, the Potency result in assay [18] is “inactive”.

`CC(C=CC1=C(C)CCCC1(C)C)=CC=CC(C)=CC(=O)O`: the Potency was 7.43 µM (active) in assay [1]; 14.8 µM (active) and 296 nM (active) in [3]; 8.33 µM (active) and 1.48 µM (active) in assay [4]; 0.344 µM (active) in assay [14]; 9.35 µM (active) in [16]. The Potency result in assay [2], in assay [5], in [6], in [7], in [9] and in [11] was “inactive” each time. Further, the Potency entry in [12], in assay [13] and in assay [17] was “inactive” throughout.

As to `CC(c1cc2ccccc2s1)N(O)C(N)=O` (stereo unspecified), the Potency entry in assay [1], in assay [2], in assay [3], in assay [4], in [5] and in assay [6] was “inactive” throughout. The Potency entry in assay [7], in assay [8], in assay [9], in assay [10], in assay [11] and in assay [12] was “inactive” in each case. The Potency entry in assay [13], in assay [14], in [15], in assay [16], in [17] and in assay [18] was “inactive” each time.

`O=c1[nH]cnc2[nH]ncc12`: the Potency entry in assay [1], in assay [2], in assay [3], in assay [5], in [6] and in [7] was “inactive” each time. The Potency result in assay [8], in [9], in assay [10], in [11], in [12] and in assay [13] was “inactive” in each case. In addition, the Potency entry in [15], in assay [16], in [19], in assay [17] and in assay [18] was “inactive” each time. Also, the Potency in [14] was 21.7 µM (active).

Take `NC(=O)c1cnccn1`: the Potency result in assay [1], in [2], in assay [3], in [4], in [5] and in assay [6] was “inactive” throughout. Also, the Potency result in assay [7], in [8], in assay [9], in [10], in assay [11] and in assay [12] was “inactive” in each case. For the same compound, the Potency entry in assay [13], in [14], in assay [15], in [16], in assay [17] and in assay [18] was “inactive” each time.

In the case of `Cc1c(CN2CCN(C(=O)C(C)C)CC2)sc2c(N3CCOCC3)nc(-c3cnc(N)nc3)nc12`, the Potency in [1] is 0.469 µM (active); in assay [2] it was 0.132 µM (active); in assay [3], 469 nM (active); in assay [4], 23.5 nM (active); in [5], 0.485 µM (active); in assay [6], 0.118 µM (active). For the same compound, the Potency in [8] was 0.332 µM (active); in assay [9], 0.961 µM (active); in [10], 6.62 µM (active); in assay [11], 0.662 µM (active); in assay [12] it was 0.685 µM (active); in [13], 0.264 µM (active). Moreover, the Potency is 0.0343 µM (active) in [14]; 0.935 µM (active) in [15]; 0.118 µM (active) in assay [16]; 1.87 µM (active) in [17]; 0.235 µM (active) in assay [18].

`Cc1cc([C@@H](C)Nc2ccccc2C(=O)O)c2nc(N3CCOCC3)cc(=O)n2c1`: the Potency in assay [1] is 0.679 µM (active); in assay [2], 13.6 µM (active); in assay [4], 191 nM (active); in [5], 55.9 µM (active); in assay [6] it was 24.1 µM (active); in assay [8], 9.59 µM (active). In addition, the Potency in assay [9] was 9.87 µM (active); in assay [10], 6.05 µM (active); in [11], 34 µM (active); in [13] it was 12.1 µM (active); in [14], 2.22 µM (active); in [15] it was 12.1 µM (active). Further, the values for the Potency in [16] and in assay [18] were 1.71 µM (active) and 8.55 µM (active), respectively. The Potency result in [7] and in [19] was “inactive” each time.

Take `NCCCC(N)(C(=O)O)C(F)F` (stereo unspecified): the Potency entry in assay [1], in [2], in assay [5], in assay [6], in [7] and in assay [8] was “inactive” each time. For the same compound, the Potency result in assay [9], in assay [11], in assay [12], in assay [13], in assay [15] and in assay [16] was “inactive” throughout. Moreover, the Potency entry in assay [19], in [17], in [18] and in assay [20] was “inactive” each time.

In the case of `COc1ccc(C2=N[C@H](c3ccc(Cl)cc3)[C@H](c3ccc(Cl)cc3)N2C(=O)N2CCNC(=O)C2)c(OC(C)C)c1`, the Potency in assay [1] is 23.5 µM (active); in [2], 14.8 µM (active); in assay [3] it was 14800 nM (active); in assay [5] it was 7.69 µM (active); in assay [6], 0.743 µM (active); in assay [8], 23.5 µM (active). Besides, the Potency is 3.83 µM (active) in assay [9]; 2.64 µM (active) in assay [10]; 2.35 µM (active) in assay [11]; 24.3 µM (active) in assay [12]; 5.26 µM (active) in assay [13]; 18.7 µM (active) in assay [18]. Further, the Potency entry in assay [19] is “inactive”.

For `CC[C@@H](C)[C@H](NC(=O)[C@H](CC1CCCCC1)NC(=O)c1ccno1)C(=O)N1CCC2(CCc3ccccc32)CC1`, the Potency result in [1], in [3], in [7], in [9], in [13] and in assay [16] was “inactive” each time. Further, the Potency result in [19] is “inactive”. For the same compound, in [10], the Potency was 23.5 µM (active).
